Source: PubChem BioAssay (NCI)
This is part of a sample that, as a whole, favours compounds with a hit. Of some 79,000 tested, about 15% had one in any assay. Unmarked numbers belong to inactive results. The source made the active and inactive calls. No stated cut-off is given here; in the data, active means growth inhibition above about 70%; inactive means the rest.

What was measured:
[1] = NCI Yeast Anticancer Drug Screen. Data for the rad50 strain (AID 155);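 further: 0% = growth of vehicle-only cultures of the same strain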; conditions: S. cerevisiae rad50 strain growth inhibition, active compounds read high
Procedure, shortened: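 Growth of the mutant yeast was measured after compound exposure and referenced to vehicle-treated cultures.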

[2] = NCI Yeast Anticancer Drug Screen. Data for the mec2-1 strain (AID 157); conditions: S. cerevisiae mec2-1 strain, active compounds read high
Procedure, shortened: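 Vehicle-treated cultures served as reference for growth inhibition of compound-exposed mec2-1 yeast.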

[3] = NCI Yeast Anticancer Drug Screen. Data for the sgs1 mgt1 strain (AID 161);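 further: 0% = growth of cultures given vehicle only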; conditions: S. cerevisiae sgs1 mgt1 strain, active compounds read high
Procedure, shortened: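 Genetically altered yeast, compound exposure, growth inhibition relative to vehicle.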

[4] = NCI Yeast Anticancer Drug Screen. Data for the cln2 rad14 strain (AID 165);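 further: 0% = growth equal to vehicle treated cultures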; conditions: S. cerevisiae cln2 rad14 strain, active compounds read high
Procedure, shortened: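 Each compound was tested on cln2 rad14 yeast. Inhibition of growth was calculated against vehicle-exposed controls.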

[5] = NCI Yeast Anticancer Drug Screen. Data for the bub3 strain (AID 167); conditions: S. cerevisiae bub3 mutant strain, active compounds read high
Procedure, shortened: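 Whole-cell yeast assay. The mutant strain was incubated with compounds, and growth inhibition was determined by comparison with vehicle-treated cells.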

[6] = NCI Yeast Anticancer Drug Screen. Data for the mlh1 rad18 strain (AID 175); conditions: S. cerevisiae mlh1 rad18 strain growth inhibition, active compounds read high
Procedure, shortened: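 Vehicle-treated cultures served as the reference for growth inhibition in a yeast strain carrying DNA damage repair alterations exposed to each compound.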

[7] = at 5.0 µM (retest, dose inferred, filed as 0.5)
[8] = at 50.0 µM (retest, dose inferred, filed as 5.0)

Cc1ccc(S(=O)(=O)Nc2ccc3c(c2)Cc2cc([N+](=O)[O-])ccc2-3)cc1
growth inhibition [1, 7]: 45% | growth inhibition [1, 8]: 60% | growth inhibition ([1]; at 50.0 µM): 78% (active) | growth inhibition [2, 7]: 24% | growth inhibition [2, 8]: 58% | growth inhibition ([2]; at 50.0 µM): 45.8% | growth inhibition [3, 7]: 42% | growth inhibition [3, 8]: 62% | growth inhibition ([3]; at 50.0 µM): 67.2% | growth inhibition [4, 7]: 45% | growth inhibition [4, 8]: 52% | growth inhibition ([4]; at 50.0 µM): 48.3% | growth inhibition [5, 7]: 57% | growth inhibition [5, 8]: 63% | growth inhibition ([5]; at 50.0 µM): 59.2% | growth inhibition [6, 7]: 58% | growth inhibition [6, 8]: 69% | growth inhibition ([6]; at 50.0 µM): 81.3% (active)

CN(C)c1ccc(C(O)(Cc2cccc(C#N)c2)c2ccc(N(C)C)cc2)cc1
growth inhibition [1, 7]: 2% | growth inhibition [1, 8]: -13% | growth inhibition ([1]; at 50.0 µM): 63.5% | growth inhibition [2, 7]: 0% | growth inhibition [2, 8]: -6% | growth inhibition ([2]; at 50.0 µM): 55.9% | growth inhibition [3, 7]: -4% | growth inhibition [3, 8]: -10% | growth inhibition ([3]; at 50.0 µM): 52.8% | growth inhibition [4, 7]: -2% | growth inhibition [4, 8]: -16% | growth inhibition ([4]; at 50.0 µM): 66% | growth inhibition [5, 7]: 2% | growth inhibition [5, 8]: -5% | growth inhibition ([5]; at 50.0 µM): 69% | growth inhibition [6, 7]: -2% | growth inhibition [6, 8]: -70% | growth inhibition ([6]; at 50.0 µM): 56.8%

Cc1c(C#N)c(N)nc2c(C(N)=O)nsc12
growth inhibition [1, 7]: -2% | growth inhibition [1, 8]: -13% | growth inhibition ([1]; at 50.0 µM): 13.2% | growth inhibition [2, 7]: -2% | growth inhibition [2, 8]: -8% | growth inhibition ([2]; at 50.0 µM): 8.75% | growth inhibition [3, 7]: -3% | growth inhibition [3, 8]: -9% | growth inhibition ([3]; at 50.0 µM): 10.7% | growth inhibition [4, 7]: -2% | growth inhibition [4, 8]: -18% | growth inhibition ([4]; at 50.0 µM): 53.6% | growth inhibition [5, 7]: 9% | growth inhibition [5, 8]: 16% | growth inhibition ([5]; at 50.0 µM): -8.4% | growth inhibition [6, 7]: -1% | growth inhibition [6, 8]: -11% | growth inhibition ([6]; at 50.0 µM): 26.2%

COC(=O)c1nc(=S)[nH]c(C(=O)OC)c1C(=O)c1ccc2ccccc2c1
growth inhibition [1, 7]: 26% | growth inhibition [1, 8]: 96% (active) | growth inhibition ([1]; at 50.0 µM): 94.5% (active) | growth inhibition [2, 7]: 9% | growth inhibition [2, 8]: 97% (active) | growth inhibition ([2]; at 50.0 µM): 71.5% (active) | growth inhibition [3, 7]: 0% | growth inhibition [3, 8]: 97% (active) | growth inhibition ([3]; at 50.0 µM): 93.3% (active) | growth inhibition [4, 7]: 8% | growth inhibition [4, 8]: 96% (active) | growth inhibition ([4]; at 50.0 µM): 25.8% | growth inhibition [5, 7]: 13% | growth inhibition [5, 8]: 98% (active) | growth inhibition ([5]; at 50.0 µM): 71.1% (active) | growth inhibition [6, 7]: 16% | growth inhibition [6, 8]: 98% (active) | growth inhibition ([6]; at 50.0 µM): 94.5% (active)

O=C(O)/C(=C/c1c(O)ccc2ccccc12)c1csc(-c2nc(/C(=C\c3c(O)ccc4ccccc34)C(=O)O)cs2)n1
growth inhibition [1, 7]: 74% (active) | growth inhibition [1, 8]: 74% (active) | growth inhibition ([1]; at 50.0 µM): 89.6% (active) | growth inhibition [2, 7]: 48% | growth inhibition [2, 8]: 48% | growth inhibition ([2]; at 50.0 µM): 92% (active) | growth inhibition [3, 7]: 74% (active) | growth inhibition [3, 8]: 74% (active) | growth inhibition ([3]; at 50.0 µM): 92% (active) | growth inhibition [4, 7]: 46% | growth inhibition [4, 8]: 46% | growth inhibition ([4]; at 50.0 µM): 90% (active) | growth inhibition [5, 7]: 49% | growth inhibition [5, 8]: 49% | growth inhibition ([5]; at 50.0 µM): 90.2% (active) | growth inhibition [6, 7]: 68% | growth inhibition [6, 8]: 68% | growth inhibition ([6]; at 50.0 µM): 88% (active)

N#CCCN(CCCN1CCOCC1)C(=S)Nc1cccc(C(F)(F)F)c1
growth inhibition [1, 7]: 34% | growth inhibition [1, 8]: 44% | growth inhibition ([1]; at 50.0 µM): 42.9% | growth inhibition [2, 7]: 23% | growth inhibition [2, 8]: 33% | growth inhibition ([2]; at 50.0 µM): 35.8% | growth inhibition [3, 7]: 41% | growth inhibition [3, 8]: 37% | growth inhibition ([3]; at 50.0 µM): 71.1% (active) | growth inhibition [4, 7]: 41% | growth inhibition [4, 8]: 60% | growth inhibition ([4]; at 50.0 µM): 59.5% | growth inhibition [5, 7]: 49% | growth inhibition [5, 8]: 58% | growth inhibition ([5]; at 50.0 µM): 49.8% | growth inhibition [6, 7]: 48% | growth inhibition [6, 8]: 61% | growth inhibition ([6]; at 50.0 µM): 36%

COc1ccc2nc3cc(Cl)ccc3c(NCCNCCCNC(=O)c3cc(-c4ccccc4)nc4ccccc34)c2c1
growth inhibition [1, 7]: -14% | growth inhibition [1, 8]: 98% (active) | growth inhibition ([1]; at 50.0 µM): 96.3% (active) | growth inhibition [2, 7]: -1% | growth inhibition [2, 8]: 87% (active) | growth inhibition ([2]; at 50.0 µM): 93.9% (active) | growth inhibition [3, 7]: -5% | growth inhibition [3, 8]: 69% | growth inhibition ([3]; at 50.0 µM): 95.2% (active) | growth inhibition [4, 7]: 30% | growth inhibition [4, 8]: 98% (active) | growth inhibition ([4]; at 50.0 µM): 97.5% (active) | growth inhibition [5, 7]: -15% | growth inhibition [5, 8]: 97% (active) | growth inhibition ([5]; at 50.0 µM): 94.2% (active) | growth inhibition [6, 7]: -11% | growth inhibition [6, 8]: 98% (active) | growth inhibition ([6]; at 50.0 µM): 98.2% (active)

COc1ccc(C(=O)Oc2c(Br)cc(Br)cc2Br)cc1
growth inhibition [1, 7]: 4% | growth inhibition [1, 8]: -3% | growth inhibition ([1]; at 50.0 µM): 14.2% | growth inhibition [2, 7]: 3% | growth inhibition [2, 8]: -3% | growth inhibition ([2]; at 50.0 µM): 12.7% | growth inhibition [3, 7]: 8% | growth inhibition [3, 8]: 10% | growth inhibition ([3]; at 50.0 µM): 1.9% | growth inhibition [4, 7]: -1% | growth inhibition [4, 8]: -30% | growth inhibition ([4]; at 50.0 µM): -6.5% | growth inhibition [5, 7]: 7% | growth inhibition [5, 8]: 5% | growth inhibition ([5]; at 50.0 µM): 87.8% (active) | growth inhibition [6, 7]: 1% | growth inhibition [6, 8]: 2% | growth inhibition ([6]; at 50.0 µM): 7.75%

Cc1ccc([PH+](CC[PH+](c2ccccc2)c2ccccc2)c2ccc(C)cc2)cc1.Cc1ccc([PH+](CC[PH+](c2ccccc2)c2ccccc2)c2ccc(C)cc2)cc1.[Pt]
growth inhibition [1, 7]: 40% | growth inhibition [1, 8]: 88% (active) | growth inhibition ([1]; at 50.0 µM): 88.8% (active) | growth inhibition [2, 7]: 26% | growth inhibition [2, 8]: 91% (active) | growth inhibition ([2]; at 50.0 µM): 90.7% (active) | growth inhibition [3, 7]: 33% | growth inhibition [3, 8]: 95% (active) | growth inhibition ([3]; at 50.0 µM): 91.3% (active) | growth inhibition [4, 7]: 34% | growth inhibition [4, 8]: 93% (active) | growth inhibition ([4]; at 50.0 µM): 89.8% (active) | growth inhibition [5, 7]: 29% | growth inhibition [5, 8]: 94% (active) | growth inhibition ([5]; at 50.0 µM): 90.7% (active) | growth inhibition [6, 7]: 39% | growth inhibition [6, 8]: 93% (active) | growth inhibition ([6]; at 50.0 µM): 88.5% (active)
